Assay outcomes: PubChem, The Scripps Research Institute Molecular Screening Center
Hits are enriched below; roughly 4.1% of the tested compounds scored in any of these assays.
PRMT1 FP inh = blocks human protein arginine methyltransferase 1; inhibition, % at 2.79 µM; actives 1.3% (n = 370,000); recombinant PRMT1, activity-based probe fluorescence polarization;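 active means inhibition above about 21% made by adding two undisclosed values, limit read from the data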
Target sequence (Q99873 whole entry, looked up): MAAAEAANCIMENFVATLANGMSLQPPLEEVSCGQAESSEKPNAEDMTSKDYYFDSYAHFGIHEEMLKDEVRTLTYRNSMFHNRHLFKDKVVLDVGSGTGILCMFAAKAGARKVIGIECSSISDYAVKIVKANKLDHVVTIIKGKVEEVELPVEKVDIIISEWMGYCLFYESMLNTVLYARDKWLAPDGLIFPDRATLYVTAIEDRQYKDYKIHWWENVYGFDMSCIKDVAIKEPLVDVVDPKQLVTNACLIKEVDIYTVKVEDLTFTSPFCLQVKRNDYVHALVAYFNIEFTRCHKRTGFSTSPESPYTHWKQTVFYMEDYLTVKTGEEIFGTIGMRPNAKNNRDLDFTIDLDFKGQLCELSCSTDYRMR
UHRF1 binding = UHRF1 methyl-DNA binding inhibition | Q96T88 | UHRF1 binding to methylated oligo, TR-FRET | inhibition, % at 4.4 µM | actives 0.75% (n = 370,000); in the data active means inhibition above about 21%;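 further: UHRF1 SRA domain binding a hemimethylated CpG hairpin DNA probe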
MBD2 DNA inh = MBD2-methylated oligo binding inhibition; Q9UBB5; TR-FRET, MBD2 binding to methylated oligonucleotide; inhibition, % at 4.4 µM; actives 0.31% (n = 370,000); AID 686964; in the data active means inhibition above about 13%
ABHD5-PLIN5 inh = inhibitors of human ABHD5-perilipin-5 interaction; Split G. princeps luciferase complementation, luminescence, 4 h; inhibition, % at 4 µM; actives 0.78% (n = 360,000); Q00G26+Q8WTS1;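 active means inhibition above the mean inhibition across every tested compound plus 3 SD, cut at about 22% in these data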
rCAG RNA binder = r(CAG) repeat RNA binding; TO-PRO-1 dye displacement fluorescence; inhibition, % at 3 µM; actives 1.3% (n = 370,000);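 active means inhibition above the plate cutoff, the mean of all test compounds on that plate plus 3 SD, cut at about 35% in these data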;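 further: higher means more dye released from RNA so lower well fluorescence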
LEDGF integ inh = blocks HIV-1 LEDGF/p75-dependent DNA integration. TR-FRET IN-LEDGF/p75 DNA integration, Eu/Cy5. actives 0.64% (n = 370,000). inhibition, % at 3.7 µM;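 active means inhibition above the screen-wide mean plus 3 SD, cut at about 13% in these data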;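 further: signal is the Cy5 over europium emission ratio at 671 and 618 nm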
rCAG binder conf = r(CAG) RNA repeat binding, confirmation. shares compounds with rCAG RNA binder. TO-PRO-1 dye displacement fluorescence. AID 652065. actives 70% (n = 4,300). inhibition, % at 3 µM;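 active means inhibition above a per-plate cutoff, the mean inhibition of sample wells plus 3 SD, cut at about 35% in these data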;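 further: loss of TO-PRO-1 fluorescence as compound displaces dye from 1x1 AA loop RNA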
DNA CAG counter = counter-screen for rCAG RNA binders: DNA CAG dye complex inhibitors. shares compounds with rCAG RNA binder. inhibition, % at 3 µM. d(CAG) DNA oligo TO-PRO-1 dye displacement, fluorescence. actives 94% (n = 4,300);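 active means inhibition above its plate's cutoff, the mean test-well inhibition plus 3 SD, cut at about 4.8% in these data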;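 further: hits displace the dye from DNA and so lower well fluorescence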
dCAG dye DR = disrupts DNA CAG TO-PRO-1 complex in dose response. shares compounds with rCAG RNA binder. DNA CAG/GTC duplex TO-PRO-1 dye displacement fluorescence. IC50, µM. actives 20% (n = 250); in the data active means IC50 below about 10 µM
Numbers stand for hits; i = inactive; nt = no result shown.

SMILES | PRMT1 FP inh | UHRF1 binding | MBD2 DNA inh | ABHD5-PLIN5 inh | rCAG RNA binder | LEDGF integ inh | rCAG binder conf | DNA CAG counter | others
CC(C)(C)OC(=O)N[C@@H](Cc1ccccc1)c1nnc(SCC(N)=O)o1 | i | i | i | i | i | i | nt | nt
O=C(O)CN1C(=O)/C(=C\c2cc(Br)ccc2OCc2ccc(F)cc2)SC1=S | i | i | i | i | 81 | i | 89 | 61
CCN(CC)S(=O)(=O)c1ccc(NC(=O)COC(=O)c2cc(S(=O)(=O)Nc3ccc(OC)cc3)ccc2O)cc1 | i | i | i | i | 36.1 | i | 60.8 | 25.9
Cc1ccc(CN2CCCCC(NC(=O)c3cccc(F)c3)C2=O)cc1 (configuration not stated) | i | i | i | nt | i | i | nt | nt
COc1ccc([C@@H]2CC=C(C(=O)O)[C@H](c3cccc(Cl)c3)N2S(=O)(=O)c2ccc(Cl)cc2)cc1 | i | i | i | i | 74 | i | 71 | 33 | dCAG dye DR=i
Cc1cccc2cc(/C=N/Nc3ccc(C(=O)O)cc3)c(Cl)nc12 | i | i | i | i | 47 | i | 43 | 11
CN(C)/N=C/C=C1\CC/C(=C\c2ccc(Br)cc2)C1=O | i | i | i | i | i | i | nt | nt
O=C(c1ccccc1)N1CCC2CCN(CCc3ccccc3)CC21 (configuration not stated) | i | i | i | nt | i | i | nt | nt
OC(c1ccccc1)(c1ccccc1)c1cnc2ccccn12 | i | i | i | nt | nt | i | nt | nt
CSc1nsc2nc(=O)c(/C=C3\C=Nc4ccccc43)c(N)n12 | i | i | i | i | i | i | nt | nt
COC[C@H]1CCCN1c1ccc2c(c1)OCCCN(C1CC1)S2(=O)=O | i | i | i | nt | i | i | nt | nt
COC(=O)c1ccc(C(=O)OC)nc1 | i | i | i | i | i | i | nt | nt
CC(CCN1CCC(C(O)(c2ccccc2)c2ccccc2)CC1)Oc1cccc(C(F)(F)F)c1 (configuration not stated) | i | i | i | nt | i | i | nt | nt
Cc1ccccc1OCC(=O)Nc1ccc(S(=O)(=O)Nc2onc(C)c2C)cc1 | i | i | i | i | i | i | nt | nt
COc1cc(O)c(C(CC(=O)N2CC(C)OC(C)C2)c2ccc3c(c2)OCO3)c(OC)c1 (configuration not stated) | i | i | i | nt | nt | i | nt | nt
Cc1ccc2[nH]c(C)c(/C=N/Nc3nc4ccccc4s3)c2c1 | i | i | i | i | 65 | i | 47 | 26
O=c1cc(N2CCN(c3cccc(Cl)c3Cl)CC2)[nH]c(=O)n1C1CCCCC1 | i | i | i | nt | nt | i | nt | nt
CCOc1ccc(-n2c(SCC(=O)Nc3ccc(S(=O)(=O)Nc4nccs4)cc3)nnc2-c2ccco2)cc1 | i | i | i | nt | 68 | i | 69 | 28
O=C(NC1CCN(Cc2ccccc2)CC1)c1ccccc1NS(=O)(=O)c1ccc(F)c(F)c1 | i | i | i | i | 36 | i | i | i
CCCCOc1cccc(C(=O)NC(=S)Nc2ccc(Cl)c(C(=O)O)c2)c1 | i | i | i | i | 44 | i | 49 | 9.4 | dCAG dye DR=i
Cc1cc(=O)n(CCc2ccccc2)c(O)c1C#N | i | i | i | i | 64 | i | i | 4.4
Cc1nc2c(C(=O)NCCC(C)C)c[nH]n2c(=O)c1Cl | i | i | i | i | 37 | i | 36 | 8.2
O=C(Cn1cnc2ccccc2c1=O)N1CCCCC1 | i | i | i | nt | i | i | nt | nt
CCCCN1CCN(C(=O)c2cn(C(C)c3ccccc3)nn2)CC1 (configuration not stated) | i | i | i | nt | i | i | nt | nt
O=C(Nc1ccccc1C(=O)Nc1ccccc1C(=O)O)c1ccccc1 | i | i | i | i | 73 | i | 66 | 26
SMILES | PRMT1 FP inh | UHRF1 binding | MBD2 DNA inh | ABHD5-PLIN5 inh | rCAG RNA binder | LEDGF integ inh | rCAG binder conf | DNA CAG counter | others
O=C1NN(c2cccc(Br)c2)C(=O)/C1=C\c1ccc(O)cc1 | i | i | i | i | 72.0 | i | i | 11.5
CC1(C(=O)NS(=O)(=O)c2ccc(Cl)cc2)CCN1C(=O)C1(c2ccccc2)CCCC1 (configuration not stated) | i | i | i | i | 49.9 | i | 40.1 | 11.8
COc1ccc(S(=O)(=O)/N=C2/NC(=O)/C(=C\c3cc(OC)c(OC)cc3[N+](=O)[O-])S2)cc1 | i | i | i | i | 75 | i | 63 | 23
Cc1cccc(C(=O)NC(C(=O)Nc2ccc(S(=O)(=O)Nc3nccs3)cc2)C(C)C)c1 (configuration not stated) | i | i | i | i | 42 | i | 35 | 13
CC(c1ccc(NC(=O)OC(C)(C)C)cc1)c1cn(C)c2ccccc12 (configuration not stated) | i | i | i | nt | i | i | nt | nt
Nc1[nH]c(C(=O)c2ccccc2)c(-c2ccc(O)cc2)c1C(=O)NCCc1c[nH]c2ccccc12 | i | i | i | nt | nt | i | nt | nt
O=C(Nc1ccc(S(=O)(=O)Nc2cnc3ccccc3n2)cc1)c1ccc(Cl)cc1Cl | i | i | i | i | 66 | i | 48 | 15
O=[N+]([O-])c1ccccc1S(=O)(=O)Nc1cccc(-c2ccc(N3CCCC3)nn2)c1 | i | i | i | i | 36.4 | i | i | 9.6
COC(=O)c1sc(SC)c(S(=O)(=O)C(C)C)c1N/N=C(\C#N)C(=O)c1ccccc1 | i | i | i | i | 52.1 | i | 70.9 | 22.5 | dCAG dye DR=4.33
Cc1ccccc1Oc1nc2ccccn2c(=O)c1/C=C(\C#N)C(=O)Nc1c(C)n(C)n(-c2ccccc2)c1=O | i | i | i | i | i | i | nt | nt
COCCNC(=O)C1CCCN(C(=O)c2csc3ccccc23)CC1 (configuration not stated) | i | i | i | i | i | i | nt | nt
CO[C@H]1/C=C/O[C@@]2(C)Oc3c(C)c(O)c4c(O)c(c(C=NN5CCN(C)CC5)c(O)c4c3C2=O)NC(=O)/C(C)=C\C=C\[C@H](C)[C@H](O)[C@@H](C)[C@@H](O)[C@@H](C)[C@H](OC(C)=O)[C@@H]1C | i | i | i | i | 83 | i | 74 | 44
C=CCNC(=O)c1ccc(Cl)cc1Cl | i | i | i | i | i | i | nt | nt
CC(C)N1CCCCC(NC(=O)c2ccc(Br)cc2)C1=O (configuration not stated) | i | i | i | nt | i | i | nt | nt
Cc1ccc(NC(=O)CSc2ncc(S(=O)(=O)c3ccccc3)c(=O)[nH]2)cc1C | i | i | i | i | 49 | i | 43 | 11
Cc1sc(NC(=O)C2=COCCO2)nc1-c1ccc(F)cc1 | i | i | i | i | i | i | nt | nt
O=C(O)CN1C(=O)/C(=C\c2cccc(OCc3ccccc3)c2)SC1=S | 30 | i | i | i | 81 | i | 72 | 35
O=C(NC1CCCc2ccccc21)c1cc(S(=O)(=O)N2CCOCC2)ccc1F (configuration not stated) | i | i | i | i | i | i | nt | nt
Cc1ccc(NC(=O)[C@@H]2CC(=O)O[C@@H]2c2ccccc2)c(C)c1 | i | i | i | nt | i | i | nt | nt
CCCCNC(=O)NS(=O)(=O)c1ccc(NC(=O)CSc2nnc(-c3cccs3)n2-c2ccc(OC)cc2)cc1 | i | i | i | nt | 54 | i | 62 | 23
